# D1 potentiator: enhances dopamine response at the human D1 receptor; HEK293 TREx D1 cells, calcium flux, dopamine EC20 potentiation; P21728; potentiation, % at 10 µM; hit rate 0.036% among 360,000; AID 504651; in the data active = potentiation above about 30%; also: 0% is about no effect
# D1 antag: antagonists of human D1 dopamine receptor; activity change, negative = inhibition, % at 10 µM; P21728; hit rate 3.2% among 360,000; HEK293 TREx D1 cells, calcium flux, dopamine EC80; active compounds read low; in the data active = activity change below about -30%; also: % is scaled to controls: 0 for no effect and ±100 for the full control effect
#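 Kinetic fluorescence of a calcium dye serves as the read-out. D1-expressing Hek293 Trex cells, induced overnight at 30 C, are exposed to compound for 180 s before an EC80 dopamine addition, then read 180 s further.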
# D3 antag: antagonists of human D3 dopamine receptor | P35462 | D3R cells, DiscoveRx beta-arrestin luminescence, antagonist mode; active compounds read low | max response, negative = inhibition, % | hit rate 2.5% among 360,000 | AID 652054; in the data active = max response below about -50%; inconclusive = no clear call, values can overlap the other calls; also: % is scaled to controls: 0 for no effect and ±100 for the full control effect
# Target sequence (P35462 whole entry, looked up): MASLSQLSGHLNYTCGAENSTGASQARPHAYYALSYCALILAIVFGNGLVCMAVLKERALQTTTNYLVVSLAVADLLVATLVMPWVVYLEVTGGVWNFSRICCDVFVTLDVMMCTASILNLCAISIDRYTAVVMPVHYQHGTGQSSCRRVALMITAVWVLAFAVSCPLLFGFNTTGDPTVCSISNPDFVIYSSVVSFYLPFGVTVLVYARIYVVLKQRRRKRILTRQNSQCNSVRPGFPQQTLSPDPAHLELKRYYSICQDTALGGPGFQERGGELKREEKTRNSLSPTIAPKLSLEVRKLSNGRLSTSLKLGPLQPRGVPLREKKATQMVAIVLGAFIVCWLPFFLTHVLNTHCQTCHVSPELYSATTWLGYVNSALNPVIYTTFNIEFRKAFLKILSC
#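 Cells plated overnight at 1500 cells/well, then exposed to library compounds with dopamine controls for 90 minutes at 37 degrees C. DiscoveRx reagent added for 30–60 minutes at room temperature; luminescence read, quantitative HTS format.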
# DRD3 agonist: agonists of human D3 dopamine receptor | P35462 | D3R DiscoveRx beta-arrestin cells, luminescence, 90 min | max activation, % | hit rate 0.58% among 410,000 | AID 652048; in the data active = max activation above about 30%; also: 0% is about no effect
#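 Cells at 1500/well, incubated overnight, then treated with pinned compounds (dopamine as control) for 90 min at 37 degrees C. DiscoveRx reagent added for 30 - 60 minutes at room temperature; luminescence read.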
# D1 agonist: human D1 receptor agonism. P21728. HEK293 T-REx D1 cells, calcium flux, agonist mode. activation, % at 2 µM. hit rate 1% among 360,000. AID 504660; in the data active = activation above about 30%; also: 0% is about no effect
#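 Tetracycline-induced HEK293 TREx D1 cells, force-coupled to calcium signalling, were dye-loaded with a no-wash calcium kit. Compound was pin-added after a 10 s baseline. Fluorescence was read kinetically at 1 cycle/s for 180 s, with calcium rises flagged as agonism.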
# * = called active by the depositor; ? = inconclusive; . = not tested or not shown. Shown are actives, neighbours in structure and some others; about 6% of the full set was active somewhere.
SMILES,D1 potentiator,D1 antag,D3 antag,DRD3 agonist,D1 agonist
COc1ccc(C(=O)CN2C3=NCCCN3c3ccccc32)cc1OC,-2,-44*,-11,-6,0
Cc1ccc(OCC(=O)NC(=S)Nc2ccccn2)c(Br)c1,2,-2,1,-4,4
Cc1cc(F)c(F)c(C(=O)N2CCCCC2C)c1Cl (stereo unspecified),1,-31*,7,5,2
Cc1ccc(-n2ncc3c(NCCc4ccc(S(N)(=O)=O)cc4)ncnc32)cc1,-4,-48*,.,4,-3
O=C(C1CCN(CC2CC=CCC2)CC1)N(CCc1ccccc1)Cc1ccccc1 (stereo unspecified),-3,4,-61*,-25,3
COc1cc(OC)cc(-c2c(C#Cc3ccsc3)c3cc(-c4ccc(OC)c(F)c4)ccc3n2C)c1,.,.,1,50*,.
Cc1ccc(S(=O)(=O)Nc2ccc3cc([N+](=O)[O-])ccc3c2[N+](=O)[O-])cc1,.,.,?,-12,.
Cc1ccccc1C(=O)Nc1cc(S(=O)(=O)N2CCCCC2)ccc1N1CCN(C)CC1,-2,5,-5,-3,5
O=C(Cn1c2ncccc2c(=O)n1-c1ccccc1)Nc1cccc(C(F)(F)F)c1,-1,-7,.,7,6
COc1cc(OC)cc(C(=O)OCc2cc3ccccc3[nH]c2=O)c1,-12,-40*,17,-2,0
O=C(c1ccc(Cl)cc1)n1nc(-c2ccco2)nc1NCc1cccs1,-1,0,.,-2,2
Cc1cc2c(=O)n(CC(=O)N3CCN(c4ccccc4)CC3)cnc2s1,-3,0,28,-6,-1
O=C(Nc1cccc(Cl)c1)Nc1ccon1,-6,-7,4,0,6
CN1\C(=C/C=C/C=C/C=[N+](C)C)C(C)(C)c2ccccc21,6,-20,-15,-4,324*
COc1ccc(Cl)cc1NC(=O)CCn1nc(C)cc1C,-2,0,.,-2,1
COc1ccc(C(=O)COC(=O)C2CCN(S(=O)(=O)c3cccc4cccnc34)CC2)cc1,-6,-70*,10,2,5
COc1ccc(C(=O)n2nc(-c3ccccc3)nc2N)cc1OC,1,-34*,38,11,1
CCc1ccc(/C=C/C(=O)c2cc(Br)ccc(=O)c2O)cc1,3,4,?,-14,3
N#Cc1cccc(NC(=O)COc2ccc(-n3ccnc3)cc2)c1,-4,-28,-19,-7,15
COc1ccc(C2/C(=C(/O)c3ccc4c(c3)CC(C)O4)C(=O)C(=O)N2Cc2cccnc2)cc1 (stereo unspecified),2,-42*,-2,-4,0
CC1=NN(c2ccccc2)C(=O)C1N=Nc1ccc(N)cc1 (stereo unspecified),9,0,-60*,-15,0
O=C(CS(=O)c1ccc(C(F)(F)F)cc1[N+](=O)[O-])Oc1ccc(Cl)cc1 (stereo unspecified),-2,9,-97*,-4,0
COc1ccc(C(=O)Nc2cc(-c3ccccc3)nn2-c2ccccc2F)cc1,-7,0,-6,0,9
O=C(CN1C(=O)NC(Cc2ccccc2)C1=O)Nc1ccc(OC(F)(F)F)cc1 (stereo unspecified),5,8,15,3,1
COc1cc(OC)c(NS(=O)(=O)c2c(C(=O)N3CCC(C)CC3)c(C)n(C)c2C)cc1Cl,2,-20,.,3,0
SMILES,D1 potentiator,D1 antag,D3 antag,DRD3 agonist,D1 agonist
COc1ccc(CCC(=O)Nc2cccc(S(=O)(=O)N3CCCCCC3)c2)cc1OC,-4,-31*,-11,1,10
O=C(O)CCCN1C(=O)/C(=C/c2cn(-c3ccccc3)nc2-c2cccs2)SC1=S,-5,-37*,-7,-6,51*
CCCC(c1nnnn1CCc1ccccc1)N1CCN(C(=O)c2ccco2)CC1 (stereo unspecified),0,5,-51*,-18,2
COc1ccc2cc([C@H](C)CO)ccc2c1,.,.,.,-2,.
COC(=O)C1=C(C)N(Cc2ccccc2)C(=NCc2ccc(OC)cc2)N[C@H]1c1ccccc1,-4,-10,-54*,-40,25
Cc1ccc(C(=O)CSc2nc3cccnc3n2C)cc1,-8,-37*,14,-1,7
Cc1ccc(C(=O)c2cc(O)c(O)c([N+](=O)[O-])c2)cc1,.,.,.,1,.
C=CCN1CCN(C(c2ccccc2)c2nnnn2CCC(C)C)CC1 (stereo unspecified),-3,-2,-82*,-10,2
Cc1cc(C(=O)CN2C(=O)NC(C)(c3cc(F)ccc3F)C2=O)c(C)n1C1CC1 (stereo unspecified),.,.,7,5,.
O=C1NC(=S)N/C1=C\c1ccc(Oc2ccc(C(F)(F)F)cc2[N+](=O)[O-])c(Cl)c1,3,-52*,-4,-3,0
CCc1nc2ccccc2n1CCCCOc1cccc(C)c1,2,-7,.,6,11

# High-throughput results: PubChem BioAssay, National Center for Advancing Translational Sciences (NCATS)
